This is one part of the list. Active and inactive are the calls of the source.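 How the source made its calls, unless noted: active means dye signal at least 3 control SD above or below untreated wells in both duplicates, raw fluorescence within 3, either direction; inactive means the rest.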

For the first test, the target named is Inward rectifier potassium channel 2 (Mus musculus) (UniProt P35561). The test can be described thus: inhibition of Kir2.1 inward rectifier potassium flux – cell-based, FluxOR thallium flux, duplicate, confirmation (AID 2032;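 active means Primary-screen hit whose thallium flux fell at least 3 control SD below untreated wells in both duplicates, with normal baseline fluorescence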). Particulars: Kir2.1-expressing cells, FluxOR thallium flux fluorescence, at 10 µM; active compounds read low.
Sequence of Inward rectifier potassium channel 2 (Mus musculus) (P35561 whole entry, looked up): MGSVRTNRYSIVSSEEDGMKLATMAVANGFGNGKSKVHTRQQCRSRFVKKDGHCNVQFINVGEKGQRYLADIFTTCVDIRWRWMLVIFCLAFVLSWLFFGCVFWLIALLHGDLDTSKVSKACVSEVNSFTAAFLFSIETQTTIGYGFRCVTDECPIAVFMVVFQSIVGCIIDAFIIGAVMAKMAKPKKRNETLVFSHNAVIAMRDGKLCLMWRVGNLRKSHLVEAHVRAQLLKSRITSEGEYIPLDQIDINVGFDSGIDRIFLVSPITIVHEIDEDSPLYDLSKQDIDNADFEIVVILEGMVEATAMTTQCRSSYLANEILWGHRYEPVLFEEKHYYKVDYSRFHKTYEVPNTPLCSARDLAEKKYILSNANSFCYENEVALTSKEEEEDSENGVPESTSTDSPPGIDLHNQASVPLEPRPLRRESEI
For `N=c1c2c(-c3ccccc3)c(-c3ccccc3)n(Cc3ccccc3)c2ncn1CCCO`, the Tl flux remaining, % of negative control (active compounds read low) is 37% (active).
Take `CCCCNC(=O)Nc1c(C)cc(SC#N)cc1C`: the outcome was inactive.
Same read-out and setting: for `Cc1cc2oc3ccc(NCCC4CCCN4C)cc3c(=O)c2cc1C` (stereo not drawn) the value was “inactive”.
On to `C/C(=N\NC(=O)c1ccoc1C)c1ccccc1O`, for which the call was inactive.
Same read-out and setting: for `CCN(CC(=O)NC(=O)NCc1ccccc1)Cc1nc2ccccc2c(=O)[nH]1` the value was “inactive”.
On to `Cc1ccc2nc(C)c3c(c2c1)N(c1ccccc1)CC3`, for which the Tl flux remaining, % of negative control (active compounds read low) was 27.5% (active).
In the case of `CCc1ccc(NC(=O)C(=O)NNC(=O)c2cccs2)cc1`, the result was inactive.
As to `N#Cc1c(-c2ccccc2)nc(SCc2cccc(C(F)(F)F)c2)[nH]c1=O`, the call was inactive.
Still for that read-out and setting: for `Cc1ccc(/C=N/NC(=O)c2cc3ccccc3cc2O)o1` the value was “inactive”; for `COc1ccc(NC(=O)/C(Cl)=C(/Cl)S(=O)Cc2ccc(C)cc2)cn1` (stereo not drawn), “inactive”.
`FC(F)(F)c1cccc(NC(=S)Nc2cccc(Cl)c2)c1`: the call was inactive.
In the case of `S=C(NCc1ccc(Cl)cc1)NC12CC3CC(CC(C3)C1)C2`, the compound was classed as inactive.
As for `O=C(NNC1=C(C(=O)C(F)(F)F)CCC1)c1ccncc1`, the compound was called inactive.
For the compound `CCn1c(=S)[nH]c2sc3c(c2c1=O)CCCCC3`, the result was inactive.
`Cc1[nH]n(-c2cccc(Cl)c2)c(=O)c1/C=N/n1c(C)nc2ccccc2c1=O`: the call was inactive.
On the same count and under the same terms, for `Cc1[nH][nH]c(=O)c1C(c1ccc(-c2ccc(Cl)cc2)o1)c1c(C)[nH][nH]c1=O` the value was “inactive”.
For `CCn1c2ccccc2c2cc(NC(=O)CNC)ccc21`, the Tl flux remaining, % of negative control (active compounds read low) was 44% (active).
With `Cc1ccc(-n2nc3c(c2NC(=O)CCC2CCCCC2)CS(=O)C3)cc1` (stereo not drawn), the compound was classed as inactive.
Regarding `CCc1ccc(-c2nn(-c3ccccc3)cc2CSC(=N)N)cc1`, the Tl flux remaining, % of negative control (active compounds read low) was 33.5% (active).
Take `O=C(Nc1ccc(Oc2ccccc2)cc1)c1ccco1`: the compound was called inactive.
Still for that read-out and setting: for `Cc1cccc(NC(=O)CSC(N)=O)c1C` the value was “inactive”.
As to `Cc1cccc(NC(=S)NC(=O)c2ccc(Br)o2)c1`, the compound was called inactive.
On to `CC(=O)N(C1=C(Cl)C(=O)c2ccccc2C1=O)c1ccc(C(=O)O)cc1`, for which the compound was classed as inactive.
Regarding `CCn1c(O)c(N=NC2=NC(=O)CS2)c2cc(C)ccc21`, the outcome was inactive.
The same measure, in the same setting: to `CC1=C/C(=N\OS(=O)(=O)c2ccccc2)C=CC1=O` belongs “inactive”.
Same read-out and setting: to `CSc1nnc(NC(=O)c2nc(S(=O)(=O)Cc3ccc(C)cc3)ncc2Cl)s1` belongs “inactive”; to `Oc1c(Cl)cc(Cl)cc1/C=N/c1ncn[nH]1`, “inactive”.
The same measure, in the same setting: for `COc1cccc(NC(=O)C2C(c3ccccc3)C2(Cl)Cl)c1` (stereo not drawn) the value was “inactive”; for `CCC1(C)Cc2c(sc3[nH]c(=S)n(Cc4ccccc4)c(=O)c23)CO1` (stereo not drawn), “inactive”.
As to `O=C(NCc1ccc2c(c1)OCO2)c1ccc(Cl)s1`, the call was inactive.
Same read-out and setting: for `CCOC(=O)c1c(NC(=S)NC)sc2c1CCCC2` the value was “inactive”; for `CC(NC(=O)Nc1ccccc1)c1ccccc1` (stereo not drawn), “inactive”; for `CC(NC(=O)Nc1cccc([N+](=O)[O-])c1)c1ccc2c(c1)OCO2` (stereo not drawn), “inactive”.
Consider `Cc1ccc(NC(=O)C2CC2c2ccccc2)cc1` (stereo not drawn), for which the compound was classed as inactive.
As to `CCn1cc(CN2CCC(C(=O)Nc3cccc(-c4cccc(Cl)c4)c3)CC2)cn1`, the Tl flux remaining, % of negative control (active compounds read low) is 55% (active).
For the compound `CS(=O)(=O)c1sc(C(=O)NC(=S)Nc2ccc(OC(F)(F)F)cc2)c2c1C=CCC2`, the compound was classed as inactive.
Take `CCOC(=O)c1sc(=S)n2c1[nH]c(=O)c1ccc(C(=O)OC)cc12`: the compound was called inactive.
On the same count and under the same terms, to `O=C(NC(Nc1nc2ccc([N+](=O)[O-])cc2s1)(C(F)(F)F)C(F)(F)F)c1ccccc1` belongs “inactive”; to `CCC1(C)Cc2c(sc3nnn(CC(=O)Nc4ccc(Cl)cc4)c(=O)c23)CO1` (stereo not drawn), “inactive”.

System in another test: not listed separately
The test can be described thus: parental HEK293 cell activity, no Kir2.1 – FluxOR thallium flux, duplicate, single concentration, counter-screen for Kir2.1 inhibitor project, confirmation (AID 2105).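 On FluxOR signal as % of negative control (100 = no effect): percent is based on the flux ratio of peak minus minimum fluorescence over baseline F0.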 The conditions noted are these: parental HEK293 cells, FluxOR thallium flux fluorescence, at 10 µM; 0% = unstimulated blank wells. (A counterscreen serves to expose hits that act by an unwanted route or on another target.)
As for `N=c1c2c(-c3ccccc3)c(-c3ccccc3)n(Cc3ccccc3)c2ncn1CCCO`, the result was inactive.
Same read-out and setting: to `CCCCNC(=O)Nc1c(C)cc(SC#N)cc1C` belongs “inactive”.
As to `Cc1cc2oc3ccc(NCCC4CCCN4C)cc3c(=O)c2cc1C` (stereo not drawn), the FluxOR signal as % of negative control (100 = no effect) is 67.5% (active).
For `C/C(=N\NC(=O)c1ccoc1C)c1ccccc1O`, the result was inactive.
As for `CCN(CC(=O)NC(=O)NCc1ccccc1)Cc1nc2ccccc2c(=O)[nH]1`, the outcome was inactive.
On the same count and under the same terms, for `Cc1ccc2nc(C)c3c(c2c1)N(c1ccccc1)CC3` the value was “inactive”.
With `CCc1ccc(NC(=O)C(=O)NNC(=O)c2cccs2)cc1`, the FluxOR signal as % of negative control (100 = no effect) was 310% (active).
Same read-out and setting: for `N#Cc1c(-c2ccccc2)nc(SCc2cccc(C(F)(F)F)c2)[nH]c1=O` the value was 58% (active).
In the case of `Cc1ccc(/C=N/NC(=O)c2cc3ccccc3cc2O)o1`, the FluxOR signal as % of negative control (100 = no effect) is 414% (active).
Regarding `COc1ccc(NC(=O)/C(Cl)=C(/Cl)S(=O)Cc2ccc(C)cc2)cn1` (stereo not drawn), the result was inactive.
With `FC(F)(F)c1cccc(NC(=S)Nc2cccc(Cl)c2)c1`, the result was inactive.
Take `S=C(NCc1ccc(Cl)cc1)NC12CC3CC(CC(C3)C1)C2`: the result was inactive.
The same measure, in the same setting: to `O=C(NNC1=C(C(=O)C(F)(F)F)CCC1)c1ccncc1` belongs “inactive”.
Regarding `CCn1c(=S)[nH]c2sc3c(c2c1=O)CCCCC3`, the FluxOR signal as % of negative control (100 = no effect) was 402% (active).
On the same count and under the same terms, to `Cc1[nH]n(-c2cccc(Cl)c2)c(=O)c1/C=N/n1c(C)nc2ccccc2c1=O` belongs 145% (active).
Turning to `Cc1[nH][nH]c(=O)c1C(c1ccc(-c2ccc(Cl)cc2)o1)c1c(C)[nH][nH]c1=O`, the result was inactive.
For the compound `CCn1c2ccccc2c2cc(NC(=O)CNC)ccc21`, the result was inactive.
On the same count and under the same terms, to `Cc1ccc(-n2nc3c(c2NC(=O)CCC2CCCCC2)CS(=O)C3)cc1` (stereo not drawn) belongs “inactive”; to `CCc1ccc(-c2nn(-c3ccccc3)cc2CSC(=N)N)cc1`, “inactive”; to `O=C(Nc1ccc(Oc2ccccc2)cc1)c1ccco1`, “inactive”.
With `Cc1cccc(NC(=O)CSC(N)=O)c1C`, the outcome was inactive.
For the compound `Cc1cccc(NC(=S)NC(=O)c2ccc(Br)o2)c1`, the FluxOR signal as % of negative control (100 = no effect) was 170% (active).
In the case of `CC(=O)N(C1=C(Cl)C(=O)c2ccccc2C1=O)c1ccc(C(=O)O)cc1`, the result was inactive.
Regarding `CCn1c(O)c(N=NC2=NC(=O)CS2)c2cc(C)ccc21`, the FluxOR signal as % of negative control (100 = no effect) was 160% (active).
Consider `CC1=C/C(=N\OS(=O)(=O)c2ccccc2)C=CC1=O`, for which the outcome was inactive.
The same measure, in the same setting: for `CSc1nnc(NC(=O)c2nc(S(=O)(=O)Cc3ccc(C)cc3)ncc2Cl)s1` the value was “inactive”; for `Oc1c(Cl)cc(Cl)cc1/C=N/c1ncn[nH]1`, “inactive”.
On the same count and under the same terms, to `COc1cccc(NC(=O)C2C(c3ccccc3)C2(Cl)Cl)c1` (stereo not drawn) belongs “inactive”.
Take `CCC1(C)Cc2c(sc3[nH]c(=S)n(Cc4ccccc4)c(=O)c23)CO1` (stereo not drawn): the FluxOR signal as % of negative control (100 = no effect) is 527% (active).
On to `O=C(NCc1ccc2c(c1)OCO2)c1ccc(Cl)s1`, for which the outcome was inactive.
In the case of `CCOC(=O)c1c(NC(=S)NC)sc2c1CCCC2`, the FluxOR signal as % of negative control (100 = no effect) was 196% (active).
Consider `CC(NC(=O)Nc1ccccc1)c1ccccc1` (stereo not drawn), for which the result was inactive.
On the same count and under the same terms, to `CC(NC(=O)Nc1cccc([N+](=O)[O-])c1)c1ccc2c(c1)OCO2` (stereo not drawn) belongs “inactive”.
The same measure, in the same setting: for `Cc1ccc(NC(=O)C2CC2c2ccccc2)cc1` (stereo not drawn) the value was “inactive”.
On the same count and under the same terms, for `CCn1cc(CN2CCC(C(=O)Nc3cccc(-c4cccc(Cl)c4)c3)CC2)cn1` the value was “inactive”; for `CS(=O)(=O)c1sc(C(=O)NC(=S)Nc2ccc(OC(F)(F)F)cc2)c2c1C=CCC2`, “inactive”.
Take `CCOC(=O)c1sc(=S)n2c1[nH]c(=O)c1ccc(C(=O)OC)cc12`: the FluxOR signal as % of negative control (100 = no effect) is 174% (active).
On to `O=C(NC(Nc1nc2ccc([N+](=O)[O-])cc2s1)(C(F)(F)F)C(F)(F)F)c1ccccc1`, for which the result was inactive.
Turning to `CCC1(C)Cc2c(sc3nnn(CC(=O)Nc4ccc(Cl)cc4)c(=O)c23)CO1` (stereo not drawn), the result was inactive.

The values above are taken from PubChem BioAssay.
